Insulin prom inh – TRM-6 insulin promoter activity inhibition. 130,000 compounds, 0.9% hits. AID 1273. inhibition, % at 2 µM. TRM-6 cells (human fetal islet line), insulin promoter-eGFP reporter, imaging; reporter expression induced with tamoxifen;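 active = inhibition above the mean plus 3 SD, with well images judged a real hit on visual review, cut at about 60% in these data, passing the limit was not always enough; inconclusive = inhibition over the cutoff but images rejected on review; inactive = inhibition not above the cutoff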
Cl transport mod – modulators of human KCC2 chloride dependent transport. B-score of Tl+ flux slope (higher = more flux/activation; lower = inhibition) at 10 µM. AID 1456. 190,000 compounds, 2.2% hits. KCC2 cells, thallium flux FluoZin-2 fluorescence. Q9H2X9;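 active = thallium flux slope and its plate-corrected score both differing from the plate sample mean at a set confidence after two filtering rounds, in either direction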;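 also: slope of fluorescence scaled to starting intensity during 10 to 20 s after thallium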
Target sequence (Q9H2X9 whole entry, looked up): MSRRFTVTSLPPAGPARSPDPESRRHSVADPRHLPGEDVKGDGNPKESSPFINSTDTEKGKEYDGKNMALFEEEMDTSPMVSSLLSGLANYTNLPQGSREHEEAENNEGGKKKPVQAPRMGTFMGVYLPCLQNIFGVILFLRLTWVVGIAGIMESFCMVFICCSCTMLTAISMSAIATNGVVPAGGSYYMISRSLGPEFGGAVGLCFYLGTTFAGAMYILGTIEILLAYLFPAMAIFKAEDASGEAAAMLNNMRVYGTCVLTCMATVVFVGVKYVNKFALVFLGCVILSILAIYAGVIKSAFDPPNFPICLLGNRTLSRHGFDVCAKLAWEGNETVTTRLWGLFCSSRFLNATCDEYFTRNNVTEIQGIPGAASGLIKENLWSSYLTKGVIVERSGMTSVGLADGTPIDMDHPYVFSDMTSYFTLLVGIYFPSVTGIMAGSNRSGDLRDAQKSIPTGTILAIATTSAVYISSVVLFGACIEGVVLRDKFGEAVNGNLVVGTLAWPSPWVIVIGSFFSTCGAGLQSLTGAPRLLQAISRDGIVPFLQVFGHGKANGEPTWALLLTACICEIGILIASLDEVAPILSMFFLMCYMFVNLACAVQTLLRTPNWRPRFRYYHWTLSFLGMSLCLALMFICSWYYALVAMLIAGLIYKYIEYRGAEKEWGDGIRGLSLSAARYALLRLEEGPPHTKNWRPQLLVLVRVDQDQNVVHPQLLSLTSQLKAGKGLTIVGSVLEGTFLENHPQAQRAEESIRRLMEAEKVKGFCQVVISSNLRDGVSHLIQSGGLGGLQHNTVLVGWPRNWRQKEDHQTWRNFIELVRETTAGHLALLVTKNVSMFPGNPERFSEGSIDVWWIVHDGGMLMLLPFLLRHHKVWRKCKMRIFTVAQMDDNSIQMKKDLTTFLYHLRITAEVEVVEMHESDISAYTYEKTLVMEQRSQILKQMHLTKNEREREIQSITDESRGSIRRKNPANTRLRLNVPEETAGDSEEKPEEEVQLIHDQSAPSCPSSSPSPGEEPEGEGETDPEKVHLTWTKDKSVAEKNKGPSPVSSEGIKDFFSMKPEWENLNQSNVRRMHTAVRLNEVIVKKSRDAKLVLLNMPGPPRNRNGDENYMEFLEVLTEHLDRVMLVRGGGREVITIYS
L major viab – inhibitors of Leishmania major promastigote growth | inhibition, % at 10 µM | 200,000 compounds, 9% hits | Leishmania major promastigotes, resazurin fluorescence viability; in the data active = inhibition above about 50%;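 also: promastigotes grown with compound for 44 hours at 28 °C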
WT yeast gro inh – growth inhibition of WT yeast, mitochondrial fusion screen | mitochondrial fusion phenotypic screen, WT strain | inhibition, % at 10 µM | 190,000 compounds, 2.1% hits | AID 1362; in the data active = inhibition above about 58%; tested in S. cerevisiae
ROMK primary – modulates human ROMK potassium channel activity. Tet-inducible ROMK, thallium flux fluorescence; actives lie on both sides. B-score at 10 µM. 130,000 compounds, 2% hits. AID 1918;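 active = signal ratio slope over the read window, or its plate-corrected B-score, at least 3 SD from the plate mean, either direction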;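 also: B-score of the F/F0 ratio slope over 7 to 12 s after thallium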
Ins promoter up – MIN6 insulin promoter up-regulation. MIN6 insulin promoter-GFP reporter, high-content imaging; stronger effect = higher value. z-score at 5 µM. 190,000 compounds, 0.3% hits;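 active = z-score above 3 at 5 µM with at least 500 cells counted in the well; inconclusive = wells under 500 cells, flagged as cytotoxic or low count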
* = called active by the depositor; ? = inconclusive; nt = no result shown. A selection: hits, their analogues and other compounds. The true share with any hit is near 12%.

SMILES	Insulin prom inh	Cl transport mod	L major viab	WT yeast gro inh	ROMK primary	Ins promoter up
O=C(NCCCN1CCOCC1)c1cc2c(s1)CSC2	31	nt	80*	1	0.082	0.59
CCc1ccc(NC(=O)Cn2nnc(C(=O)NCc3cccs3)c2N)cc1	18	0.32	-9	4	-0.55	1.4
COCCNC(=O)c1ccccc1N(Cc1ccccc1)S(=O)(=O)c1ccc(C)cc1	-56	-0.81	0	-11	-0.85	-0.87
O=C(CN(Cc1ccc2c(c1)OCO2)C(=O)c1cnsn1)NC1CCCC1	-8	0.34	-3	16	nt	0.44
CC1=C(C(=O)N2CCCC(C(=O)c3cccc(C(F)(F)F)c3)C2)OCCO1 (stereo not drawn)	-14	0.41	-5	0	-0.58	0.99
CC1(C)C2CCC(C2)C1(C)NC(=O)C[N+](C)(C)C (stereo not drawn)	nt	0.082	nt	nt	nt	0.21
COc1cc(OC)cc(-c2cc3nc(C)c(CCC(=O)NC(C)CCc4ccco4)c(C)n3n2)c1 (stereo not drawn)	-29	-1.1	100*	25	nt	-0.95
CCOc1ccc(/C=N/NC(=O)c2c(-c3ccccc3)noc2C)cc1	-48	-0.56	13	-9	-0.38	0.15
CCOc1cc(N2CCOCC2)c(OCC)cc1NC(=O)CN1C(=O)NC2(CCc3ccccc32)C1=O (stereo not drawn)	10	0.19	18	-15	-0.78	-1.1
Cc1ccc(Sc2ncnc3onc(C)c23)cc1	19	-1.1	56*	49	nt	-0.04
Cc1ccc(C(=O)Nc2nc(-c3ccccc3)c(-c3ccccc3)o2)cc1	44	31*	-5	69*	1.1	0.82
CC1CCC(C(C)C)C(OC(=O)C[n+]2cccc(C(N)=O)c2)C1 (stereo not drawn)	-60	0.53	-4	2	nt	0.29
Cc1cccc(Nc2ncnc3ccc(Br)cc23)c1	nt	-0.64	56*	35	-0.54	-0.98
Cc1ccc(C(C)C)cc1S(=O)(=O)NCc1cccnc1	-48	-0.099	-6	0	nt	-0.44
CCOC1(c2ccccc2)OC(=O)c2ccccc21 (stereo not drawn)	-67	-1.9	-5	-8	1	0.1
Brc1ccc(-c2nnc3sc(CNCc4ccc5c(c4)OCO5)cn23)cc1	nt	-1.4	85*	14	nt	1.1
CCCC1(C(=O)O)NC(c2ccccc2O)C2C(=O)N(Cc3ccccc3)C(=O)C21 (stereo not drawn)	nt	-0.59	-4	-3	nt	0.87
CCc1n(CC(O)COCc2ccccc2)c2ccccc2[n+]1C (stereo not drawn)	-18	0.88	6	-19	-0.15	-0.68
CCN(C(=O)CCS(=O)(=O)c1ccc(Br)cc1)c1ccc2c(c1)OCO2	nt	-0.96	-1	7	nt	1.1
Cc1cccc2nc(CSc3nc4ccccc4o3)cn12	-29	-1.6	64*	1	-0.053	-0.61
COC(=O)c1ccc(/C=N/Nc2nc(N3CCCCC3)nc(N3CCCCC3)n2)cc1	-6	2.2	78*	15	-1	-0.68
Cc1cccn2c(=O)c(C=NCCO)c(NCc3ccco3)nc12	-9	-0.51	14	0	0.48	-0.49
Cc1nc2sccn2c(=O)c1CCN1CCC(=C(c2ccc(F)cc2)c2ccc(F)cc2)CC1	-14	-0.71	14	79*	nt	nt
COc1ccccc1NS(=O)(=O)c1cc([N+](=O)[O-])ccc1N/N=C/c1c[nH]c2ccccc12	-264	-0.013	34	34	0.0042	nt
CC(NC(=O)Nc1ccccc1)C(c1cccs1)N1CCOCC1 (stereo not drawn)	nt	0.86	-1	-13	nt	-0.22
SMILES	Insulin prom inh	Cl transport mod	L major viab	WT yeast gro inh	ROMK primary	Ins promoter up
Cc1ccc(-n2c3c(cc(C(=O)NCc4ccco4)c2=O)C(=O)CC(C)(C)C3)cc1	8	0.19	51*	12	nt	0
CCOC(=O)c1cn(-c2nc(-c3ccc(Cl)c(Cl)c3)cs2)c2c(F)c(N3CCOCC3)c(F)cc2c1=O	10	0.19	0	-24	nt	2.1
Cc1cc(C)c2c(n1)nn1c(C)c(CCC(=O)NCc3ccco3)c(C)nc21	60	-0.91	0	1	nt	nt
CCOc1ccccc1N1CCN(C2=C(NS(=O)(=O)c3cccs3)C(=O)c3ccccc3C2=O)CC1	16	0.82	99*	31	-0.16	-0.18
Brc1ccc(OCCCN2CCOCC2)cc1	10	0.39	95*	8	-2.1	-1.3
S=C(Nc1cccc(Br)c1)c1ccccc1	42	3.7*	0	44	-1.6	1.5
CCC(C)n1c(SCC(=O)NC(=O)Nc2ccc3c(c2)OCCO3)nc2ccccc2c1=O (stereo not drawn)	nt	nt	86*	24	-0.53	0.42
CCN(CC)c1ccc2cc(S(=O)(=O)c3ccc(C)cc3)c(=O)oc2c1	29	-0.6	96*	24	nt	1.5
COc1cc2c(cc1NC(=O)CSc1ccc(C)cc1)oc1ccccc12	27	nt	0	40	nt	-0.09
CCCCNCc1ccc(OCc2ccc(Cl)nc2)c(OC)c1	nt	0.46	nt	nt	nt	0.57
O=C(COc1ccc([N+](=O)[O-])cc1Cl)NCCc1ccccc1	-72	-2.2	46	9	-0.5	0.27
CC1C/C(=N\NC(=O)c2cccnc2)CC(C)(C)C1 (stereo not drawn)	8	0.35	-13	0	-0.031	0.02
CCSc1nnc(NC(=O)C2CC2c2ccccc2)s1 (stereo not drawn)	-5	0.093	82*	-2	nt	0.74
CC1Cc2ccccc2N1CC(=O)NC(=O)NC1CCCCC1 (stereo not drawn)	nt	0.42	92*	-5	0.85	nt
CC(C)[C@@H](CO)NC(=O)c1ccc2c3n(nc2c1)-c1ccccc1CO3	nt	-2.6	nt	nt	nt	-0.05
O=C(COC(=O)Cn1cnc2ccccc2c1=O)Nc1ccccc1Sc1ccc(Cl)cc1	-17	-0.61	69*	19	-0.15	0.58
CCc1nc(NCCCN2CCOCC2)c2oc3ccccc3c2n1	61	-0.97	28	12	nt	-0.03
COc1cccc(C(=O)Nc2nc(-c3ccc(S(=O)(=O)N4CCOCC4)cc3)cs2)c1	-251	0.21	92*	13	nt	-2.1
CCN(CC)CCN1CCn2c3c(c4cc(C)ccc42)CCCC31 (stereo not drawn)	-16	0.83	100*	10	-1.6	-0.49
CS(=O)(=O)N(Cc1ccccc1)c1ccc(C(=O)NCCSc2ccccn2)cc1	-16	-2.3	60*	7	1.1	0.23
COc1ccc(Cl)cc1NC(=O)Nc1cccc([N+](=O)[O-])c1C	-24	0.34	21	49	nt	-0.4
O=C1N(Cc2cccc(Cl)c2)C[C@@H]2C[C@@H](c3ccc4nonc4c3)N3CCC[C@@]123	-62	-0.84	60*	1	nt	-0.11
COC(=O)c1ccc(CN2CCN(CC=C(C)C)C(CCO)C2)cc1 (stereo not drawn)	7	-0.65	73*	7	nt	0.57
COc1ccc(Nc2c(C)cccc2C)cc1	-8	0.69	1	20	nt	nt
O=c1c2[nH]c3ccccc3c2ncn1CCC1=CCCCC1	nt	-0.43	4	24	0.021	0.07
Cc1ccc(-c2nc3sc(C#N)c(N)n3c(=O)c2C#N)cc1	nt	0.11	-3	1	-0.57	2.4

Bioassay records deposited in PubChem by several laboratories.
